Source: PubChem BioAssay (several laboratories)
Sampled rows, rich in hits. Any-hit rate of the full collection: about 32%.
CYP2C19 inhib = inhibitors of human CYP2C19 | AID 778 | CYP2C19 Supersomes, luciferin-H EGE luminescence, 30 min | actives 21% (n = 96,000) | inhibition, % at 5 µM;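 active means CYP2C19 inhibition above a set limit at 5 µM in the primary screen, cut at about 50% in these data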;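 further: plate controls were negative control wells for no effect and 2.5 mM tranylcypromine positive control for full effect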
Target sequence (P33261 whole entry, looked up): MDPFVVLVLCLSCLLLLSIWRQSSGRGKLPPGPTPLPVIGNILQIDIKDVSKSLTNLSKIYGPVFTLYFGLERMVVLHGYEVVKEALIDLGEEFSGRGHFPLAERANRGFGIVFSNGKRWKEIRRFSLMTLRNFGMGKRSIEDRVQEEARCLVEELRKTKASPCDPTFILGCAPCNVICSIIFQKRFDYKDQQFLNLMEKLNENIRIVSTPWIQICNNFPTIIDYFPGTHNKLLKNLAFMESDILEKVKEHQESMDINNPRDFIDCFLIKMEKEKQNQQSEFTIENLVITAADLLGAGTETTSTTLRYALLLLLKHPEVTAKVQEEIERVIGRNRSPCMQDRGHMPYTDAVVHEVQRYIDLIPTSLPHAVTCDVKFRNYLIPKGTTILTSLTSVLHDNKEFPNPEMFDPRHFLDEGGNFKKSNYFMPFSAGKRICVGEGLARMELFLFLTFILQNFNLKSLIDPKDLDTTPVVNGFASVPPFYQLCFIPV
PostGolgi yeast = growth inhibition of a yeast mutant, post-Golgi transport screen | post-Golgi transport phenotypic cell assay | inhibition, % at 10 µM | actives 0.9% (n = 98,000) | AID 739;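 further: yeast cells grown in 1536-well plates; yeast grown about 18 h at 30C before absorbance read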
PostGolgi ctrl = yeast control strain growth, post-Golgi counter-screen; inhibition, % at 10 µM; AID 738; actives 5% (n = 98,000); efflux-deficient yeast background strain, growth absorbance A615, 16 h
CYP2C9 inhib = inhibitors of human CYP2C9. CYP2C9 Supersomes, luciferin-H conversion, luminescence. inhibition, % at 5 µM. actives 20% (n = 96,000);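 active means blocking of liver enzyme CYP2C9 beyond about 50% at 5 µM, limit read from the data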
CYP2C9 activ = activators of human CYP2C9; recombinant CYP2C9, luciferin-H conversion, luminescence; active compounds read high; factor 1 = untreated enzyme, 0 = blocked; activation factor at 5 µM; actives 1.4% (n = 96,000);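 active means activation factor of 2 or more for CYP2C9 at a 5 µM dose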;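 further: 0 = sulfaphenazole-blocked wells and 1 = vehicle-only wells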
CYP2C19 act = increases human CYP2C19 enzyme activity; 96,000 tested, under 10 active; recombinant CYP2C19, luciferin-H EGE luminescence; active compounds read high; 0 = fully inhibited enzyme, 1 = untreated enzyme; activation factor at 5 µM; P33261;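 active means activation factor of at least 2 at 5 µM in the primary screen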;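 further: 0 = wells with 2.5 mM tranylcypromine and 1 = vehicle-only wells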
The depositor's hits bear a star; / = no result given. Unless noted, no stated cut-off is given here; in the data, active means inhibition above about 30%; inactive means the rest.

SMILES	CYP2C19 inhib	PostGolgi yeast	PostGolgi ctrl	CYP2C9 inhib	CYP2C9 activ	CYP2C19 act
COc1ccc(C2c3c(-c4cc(Cl)c(C)cc4O)n[nH]c3C(=O)N2Cc2cccnc2)cc1OC (stereo not given)	85.7*	10.5	5.0	92.7*	0.1	0.1
COc1ccc2c(CC(=O)OCC(=O)c3ccc(F)cc3)coc2c1	6.5	-4.2	18.2	-2.7	1	0.9
Cc1ccc(-c2c3c(=O)n(C)c(=O)n(C)c3cn2Cc2cccnc2)cc1	30.6	4.4	6.2	3.0	1	0.7
CCOC(=O)c1sc2nccc(N(C)C)c2c1N=CNOCc1ccccc1	61.0*	-2.4	21.2	72.3*	0.3	0.4
COc1ccc(S(=O)(=O)N2CCC(NC(=O)Nc3ccc(C)cc3)CC2)cc1	15.2	-7.3	-0.6	0.2	1	0.8
O=C(O)/C=C/c1cn(Cc2ccccc2)nc1-c1ccccc1	-0.9	-1.1	25.2	-20.9	1.2	1
O=C1CC(c2ccccc2)CC(O)=C1C=NCc1ccccc1 (stereo not given)	22.1	-2.2	7.4	18.5	0.8	0.8
CN1C(=O)CSC1=NCC12CC3CC(CC(C3)C1)C2	-2.0	27.8	23.0	20.0	0.8	1
O=C(O)CSc1ccccn1	5.2	3.3	7.4	-1.4	1	0.9
CCOc1ccc(/C=C2\C(=O)c3ccccc3OC2c2ccccc2)cc1 (stereo not given)	51.5*	-1.7	10.7	42.4	0.6	0.5
COC(=O)[C@@H](NC(=O)NCc1ccco1)C(C)C	5.7	1.2	1.9	-7.6	1.1	0.9
CCN1C(=O)C2(C(C#N)=C(N)Oc3c2c(C)nn3-c2ccccc2)c2ccccc21 (stereo not given)	60.7*	2.0	6.6	79.4*	0.2	0.4
C/C(=N/OC(=O)c1c(F)cccc1F)c1nccs1	13.9	-1.9	9.1	-10.5	1.1	0.9
CC(NC(=O)NC1CCCCC1)C(c1cccs1)N1CCN(Cc2ccccc2)CC1 (stereo not given)	38.9	-2.2	13.6	54.5*	0.5	0.6
COc1ccc2nc(NC(=O)C3CCCN(S(=O)(=O)c4cccc5nsnc45)C3)sc2c1 (stereo not given)	78.0*	1.8	25.6	85.6*	0.1	0.2
COc1cccc(N2CCN(C3CC(=O)N(c4ccc(F)c(Cl)c4)C3=O)CC2)c1 (stereo not given)	30.8	-1.2	7.3	55.4*	0.4	0.7
Cc1ccc(-c2cc(-c3ccccc3[N+](=O)[O-])[nH]n2)c(O)c1	47.1	-1.5	41.0*	77.5*	0.2	0.5
O=C(NCc1ccc2c(c1)OCO2)c1cnc2ccccn2c1=O	65.5*	-1.9	19.4	-38.8	1.4	0.3
CC(=O)N1C(=O)C2(C(C#N)=C(N)Oc3cc(C)oc(=O)c32)c2ccccc21 (stereo not given)	49.5	11.0	3.1	88.5*	0.1	0.5
Cc1ccc(NC(=O)COC(=O)c2ccnn2C)cc1	44.3	0.8	15.9	0.1	1	0.6
COC(=O)c1ccc2c(=O)n(Cc3ccco3)c(SCC(=O)Nc3ccc(C)c(Cl)c3)nc2c1	11.6	-0.1	12.6	77.3*	0.2	0.9
Cc1ccc(Sc2c(C=O)c3ccccc3n2C)cc1	34.6	6.6	44.8*	47.6	0.5	0.7
Clc1ccc2c(c1)C=Nc1c(NCc3ccccc3)ncnc1O2	12.4	-0.3	-2.5	36.3	0.6	0.9
Oc1ccccc1CNCCCNCc1ccccc1O	43.4	7.6	-4.0	37.1	0.6	0.6
CC(=O)OCCN(Cc1ccccc1)Cc1ccc2c(c1)OCO2	99.4*	3.5	15.4	84.4*	0.2	0
SMILES	CYP2C19 inhib	PostGolgi yeast	PostGolgi ctrl	CYP2C9 inhib	CYP2C9 activ	CYP2C19 act
COc1ccc(C(=O)Oc2ccc(C(C)=O)cc2)c(OC)c1	59.0*	11.2	-2.5	2.7	1	0.4
Cc1cc(C(=O)N/N=C2\CCCC(C)C2)n[nH]1 (stereo not given)	-4.4	-1.3	18.3	-9.5	1.1	1
Cc1onc(-c2ccccc2Cl)c1C(=O)Nc1ccc(-n2nncc2-c2ccco2)cc1	99.4*	11.5	25.8	92.8*	0.1	0
COc1cc2c(cc1OC)C1(NCC2)C(=O)Nc2ccccc21 (stereo not given)	-0.9	0.3	47.7*	-10.7	1.1	1
Cc1ccc(N2C(=O)CC(Sc3ncn[nH]3)C2=O)cc1C (stereo not given)	26.4	-4.4	3.3	14.7	0.9	0.7
CC(CC(=O)O)CC1=NS(=O)(=O)c2ccccc2N1 (stereo not given)	4.6	1.5	2.8	3.5	1	1
COc1cc(C(=O)O)nc2ccccc12	-6.4	-1.4	-6.0	1.0	1	1.1
CCC1(CC)C(=O)C(C)(C)C(=O)OC1c1cccs1 (stereo not given)	96.2*	-1.2	11.5	43.9	0.6	0
CCOC(=O)C1=C(C)N=C2SC(C)C(=O)N2C1c1ccc(OC(C)=O)c(OC)c1 (stereo not given)	/	0.5	46.8*	/	/	/
Cc1ccc(CNC(=O)CCNS(=O)(=O)c2ccc(C)cc2)cc1	9.0	3.3	3.0	-71.4	1.7	0.9
CC(=O)Nc1cccc(Oc2cc(C#N)c(C#N)cc2N2CCCCCC2)c1	95.8*	25.0	18.9	100.0*	0	0
CC1(C)CC(NC(=O)COc2ccc3ccccc3c2)CC(C)(C)N1	14.3	1.9	3.2	17.6	0.8	0.9
O=C(c1ccc(N2CCOCC2)nc1)N1CCCCC1	11.7	0.0	18.1	-10.7	1.1	0.9
O=C(COc1ccc(S(=O)(=O)N2CCCC2)cc1Cl)NCc1ccc2c(c1)OCO2	16.5	-0.2	4.9	45.7	0.5	0.8
O=C(CSc1nc(-c2ccccc2)cs1)Nc1nccs1	42.7	17.5	0.1	31.2	0.7	0.6
Cc1cc(C)c(S(=O)(=O)N(C)CC(=O)N2CCCCC2)c(C)c1	44.2	9.6	3.9	-185.0	2.9*	0.6
COc1ccccc1-c1c(C)nn2c(N3CCN(c4ccccc4OC)CC3)cc(C)nc12	75.6*	2.4	7.0	49.5	0.5	0.2
O=C(NC(Cc1ccc2c(c1)OCO2)C(=O)N1CCCC1C(=O)O)c1ccccc1 (stereo not given)	-1.0	1.9	9.5	3.4	1	1
CC(=O)c1ccc(NC(=O)C2CCCN2S(=O)(=O)c2ccc(F)cc2)cc1 (stereo not given)	66.0*	6.0	21.9	74.0*	0.3	0.3
CCCOc1ccc(-c2nc(OCC)c3ccccc3n2)cc1	-6.5	-7.5	8.1	6.3	0.9	1.1
Cc1cc(=O)oc(C)c1C(=O)NC12CC3CC(CC(C3)C1)C2	3.3	1.6	-2.4	-7.3	1.1	1
O=C(NCc1ccco1)C1(S(=O)(=O)c2ccc(Cl)cc2)CC1	72.8*	3.6	2.8	10.6	0.9	0.3
COC(=O)c1ccc(-c2nc3ccc(C)cc3o2)cc1	35.3	-10.1	0.4	9.5	0.9	0.6
